From PubChem BioAssay (Tox21)
“And” between values parts separate entries of the source, which are not always exact repeats. Equal entries are not always repeated. Inconclusive results are not listed. Entries that show only a call come without a potency. Some structures have more than one record in an assay (separate samples or runs), and their calls can disagree. The source made the active and inactive calls. Calls follow the shape of the dose curve; as a rule, active = well fitted cell-killing curve with a large enough effect in the repeat runs; inconclusive = weak or mixed curves, or effect the other way; inactive = flat fitted curve, though single readings scatter.

Assay: qHTS assay to identify small molecule agonists of the sonic hedgehog signaling (Shh) pathway - cell viability counter screen (AID 1259366); also: nearly all actives have a fitted effect of over 50% in size
Conditions: NIH/3T3 Gli1-Luc viability, CellTiter-Fluor, 24 h; series mostly up to 92.4 µM
Text: National Center for Advancing Translational Sciences [NCATS]
NIH Chemical Genomics Center [NCGC]
U.S. Environmental Protection Agency [EPA]
National Institutes of Environmental Health Sciences [NIEHS]
National Toxicology Program [NTP]
U.S. Food and Drug Administration [FDA]
The sonic hedgehog (Shh) pathway is essential for normal embryonic development. Dysregulation of the Shh pathway can cause severe developmental defects in organs. Therefore chemicals that interfere with the pathway are potential developmental toxicants. A cell line designated 3T3Gli1-Luc (DMB/OARSA/CFSAN/FDA, Laurel, MD), a NIH/3T3 derived clone containing stably integrated Gli1-Luc reporter is used to detect chemical interference of the Shh pathway, by changes in the expression of the firefly Luc gene under the control of the Gli1 transcriptional response element. This cell line was used to screen Tox21 libraries for identifying and prioritizing the potential developmental toxicants that interfere Shh pathway. The cytotoxicity of the compounds was tested in parallel by measuring the cell viability using CellTiter-Fluor assay system (Promega, Madison, WI) in the same wells.
Tox21 Assay Protocol Summary:
3T3 Gli1-Luc cells were dispensed at 2,000 per well in 5uL of culture medium into white solid bottom 1536-well plates (Greiner Bio-One, Monroe, NC) using a Multidrop Combi (Thermo Scientific, Waltham, MA) dispenser. The assay plates were incubated at 37 C and 5% CO2 for 4hr, and then 23nL of compounds dissolved in DMSO and positive control were transferred using a Pintool station (Wako, San Diego, CA). The assay plates were incubated at 37C and 5% CO2 for 24hr. For viability read, after 23hr of compound treatment, 1uL of CellTiter-Fluor reagent (Promega Corporation, Madison, WI) was added to each well of the assay plates using Flying Reagent Dispenser (FRD, Aurora Discovery, San Diego, CA) and incubated the assay plates at 37C for 1hr. The fluorescence signal was quantified using a ViewLux plate reader (Perkin Elmer, Shelton, CT).
Potency is read from the fitted curve at half-maximal effect.

Row | Structure (SMILES) | Potency
1 | CCCCSP(=O)(SCCCC)SCCCC | inactive
2 | Nc1ccc([N+](=O)[O-])cc1N | 30.6 µM (active) and 24.3 µM (active)
3 | CCOS(=O)(=O)OCC | inactive
4 | CCC1(c2ccc(N)cc2)CCC(=O)NC1=O (stereo not given) | inactive
5 | CC(C)(O)C#N | inactive
6 | C=CC(=O)OCC(CC)(COC(=O)C=C)COC(=O)C=C | 11.2 µM (active) and 9.69 µM (active)
7 | CCCCOCCOC(C)=O | inactive
8 | Oc1ccc(Cl)cc1Cl | inactive
9 | NC(=O)CN1CCCC1=O | inactive
10 | C[N+](C)(C)C | inactive
11 | CCOP(=S)(OCC)SCn1c(=O)oc2cc(Cl)ccc21 | inactive
12 | COC(=O)Nc1nc2ccccc2[nH]1 | inactive
13 | ClC(Cl)(Cl)Br | inactive
14 | CC(C)CON=O | inactive
15 | Clc1ccc(C(Cl)(Cl)Cl)cc1 | inactive
16 | N#Cc1cccnc1 | inactive
17 | c1ccc2c(c1)Nc1ccccc1S2 | inactive
18 | COP(=O)(NC(C)=O)SC (stereo not given) | inactive
19 | OCCOCCO | 56.1 µM (active) and inactive
20 | CNC(=O)CSP(=S)(OC)OC | inactive

Row | Structure (SMILES) | Potency
21 | CC(C)(O)C(=O)Nc1ccc([N+](=O)[O-])c(C(F)(F)F)c1 | inactive
22 | Clc1ccccc1-c1nnc(-c2ccccc2Cl)nn1 | inactive
23 | Cc1cccc(N=Nc2ccc(N(C)C)cc2)c1 | 35 µM (active)
24 | ClC(Cl)(Cl)c1ccccc1 | inactive
25 | c1ccc(C2CO2)cc1 (stereo not given) | inactive
26 | COc1ccc(C=O)cc1OC | inactive
27 | C[N+](C)(C)CC(=O)O | inactive
28 | Cl | inactive
29 | O=P(OCCCl)(OCCCl)OCCCl | inactive
30 | CCCCCCCCCCCCCl | inactive
31 | CC(C)Nc1nc(Cl)nc(NC(C)C)n1 | inactive
32 | O=NN1CCOCC1 | inactive
33 | Brc1ccc(Br)cc1 | inactive
34 | Nc1ncn[nH]1 | inactive
35 | O=[N+]([O-])/N=C1\NCCN1Cc1ccc(Cl)nc1 | inactive
36 | Cc1ccc([N+](=O)[O-])cc1 | inactive
37 | O=[N+]([O-])c1ccc(Cl)c([N+](=O)[O-])c1 | 5.53 µM (active) and 13.7 µM (active)
38 | CC[n+]1c(-c2ccccc2)c2cc(N)ccc2c2ccc(N)cc21 | 54.2 µM (active) and inactive
39 | CC(C)Nc1ccc(Nc2ccccc2)cc1 | 24.2 µM (active) and 24.3 µM (active)
40 | ClCC(Cl)CCl | inactive
